Results: PMC4336329 (PLoS ONE, 2015)
Among all 310,000 compounds or so, about 2,200 (0.71%) showed an effect of 50% or more. The effect is printed as a negative number. This excerpt belongs to a sample that is enriched for strong results.

What follows are molecules tested against human ether-à-go-go-related gene (hERG) potassium channel (human, UniProt Q12809) (assay: primary screen, population patch clamp on CHO cells stably expressing hERG; higher = less effect of the substance).
human ether-à-go-go-related gene (hERG) potassium channel, sequence (Q12809 whole entry, looked up): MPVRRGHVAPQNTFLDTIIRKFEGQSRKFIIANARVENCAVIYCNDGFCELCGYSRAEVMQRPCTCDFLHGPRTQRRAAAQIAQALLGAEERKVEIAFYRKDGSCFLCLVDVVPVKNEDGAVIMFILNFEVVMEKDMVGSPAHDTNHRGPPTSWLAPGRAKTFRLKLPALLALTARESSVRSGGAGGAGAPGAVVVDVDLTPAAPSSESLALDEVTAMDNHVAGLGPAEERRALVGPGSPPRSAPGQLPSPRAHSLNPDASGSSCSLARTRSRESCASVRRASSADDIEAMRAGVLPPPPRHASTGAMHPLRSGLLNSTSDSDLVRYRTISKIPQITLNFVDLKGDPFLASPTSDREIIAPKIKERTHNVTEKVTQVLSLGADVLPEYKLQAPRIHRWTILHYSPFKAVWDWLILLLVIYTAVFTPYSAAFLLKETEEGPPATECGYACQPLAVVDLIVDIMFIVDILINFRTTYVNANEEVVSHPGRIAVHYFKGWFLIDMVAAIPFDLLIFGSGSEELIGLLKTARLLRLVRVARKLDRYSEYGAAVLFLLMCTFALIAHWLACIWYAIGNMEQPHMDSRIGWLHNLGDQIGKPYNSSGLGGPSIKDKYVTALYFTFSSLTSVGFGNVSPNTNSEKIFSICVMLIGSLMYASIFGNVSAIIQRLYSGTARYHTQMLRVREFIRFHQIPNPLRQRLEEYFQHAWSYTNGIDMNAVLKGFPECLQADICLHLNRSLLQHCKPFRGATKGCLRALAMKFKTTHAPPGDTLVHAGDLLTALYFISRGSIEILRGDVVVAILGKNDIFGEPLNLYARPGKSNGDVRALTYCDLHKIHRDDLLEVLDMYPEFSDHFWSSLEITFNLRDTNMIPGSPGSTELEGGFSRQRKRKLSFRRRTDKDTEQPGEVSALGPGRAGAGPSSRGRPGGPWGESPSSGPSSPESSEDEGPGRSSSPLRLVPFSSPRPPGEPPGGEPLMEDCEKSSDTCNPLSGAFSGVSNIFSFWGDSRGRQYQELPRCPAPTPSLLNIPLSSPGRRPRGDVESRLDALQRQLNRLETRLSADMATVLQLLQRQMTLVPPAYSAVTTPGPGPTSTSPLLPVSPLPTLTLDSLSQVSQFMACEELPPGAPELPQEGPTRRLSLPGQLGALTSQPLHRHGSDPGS

Structure (SMILES)	hERG current change (%, negative = inhibition) at 1uM [%]
CCOC(=O)CC1C(=O)NCCN1S(=O)(=O)c1ccc(Br)cc1 (stereo not shown)	6.26
Cc1cc(C)n2nc(-c3cnn(C)c3C(F)(F)F)cc2n1	1.96
COc1ccc(CC(=O)NCC2CCCN(Cc3ccc(F)cc3F)C2)cc1 (stereo not shown)	8.71
COc1ccc(OC)c(NC(=O)C2CCCN(S(=O)(=O)c3ccc(-n4cnnn4)cc3)C2)c1 (stereo not shown)	5.12
O=C(Nc1ccnn1C1CCN(C2CCC2)CC1)c1ccccc1Cl	-28.4
CCN1CCN(C(=O)/C(=C/c2ccco2)NC(=O)c2ccccc2)CC1	-57.1
COc1ccc(C2CC(=O)C=C(NCc3ccc4c(c3)OCO4)C2)cc1 (stereo not shown)	-32.6
O=C(Nc1ccnn1C1CCN(Cc2ccc(O)c(Cl)c2)CC1)C1CCCC1	-6.39
CCOC(=O)C1(CCOC)CCN(Cc2cccc(OCc3ccccc3)c2)CC1	3.99
CCN1CCN(CCC(=O)Nc2cccc(C)c2)CC1.Cl	9.56
CCN(CC)CCOC(=O)c1ccc(Cl)cc1Cl.Cl	-8.41
COC(=O)c1cc(NC(=O)CSc2nnc(N)s2)ccc1Cl	13.6
COc1ccc(C(=O)NC2CCCCCC2)cc1OC1CCN(C(C)=O)CC1	7.33
Fc1cccc(CSc2ccc3nnc(-c4ccccn4)n3n2)c1	-50.2
O=C(NCCCO)/C(=C/c1ccc(-c2cccc([N+](=O)[O-])c2)o1)NC(=O)c1ccccc1	-4.53
CCN1CCN(CCCNC(=O)CCC(=O)N2CC(C)Oc3ccc(C)cc32)CC1 (stereo not shown)	6.55
Cc1csc(NC(=O)CSc2nnc(C)c(=O)n2N)n1	1.29
CCN1CCN(c2c(C(=O)c3ccc(OC)cc3)cnc3ccccc23)CC1	-67.9
CCOC(=O)C1=NN(c2ccc(C)cc2)C2(S1)SC(C(C)=O)=C(C)N2c1ccccc1 (stereo not shown)	8.85
O=C(/C=C/c1cccc(F)c1)N1CCN(c2ccccn2)CC1	-68.4
CCC(C)N(C(=O)COC(=O)c1ccccc1SCC(=O)N1CCCC1)C1CCS(=O)(=O)C1 (stereo not shown)	11.9
CCN(CC)CCN1C(=O)C(=O)/C(=C(/O)c2ccc(F)cc2)C1c1cccnc1 (stereo not shown)	14.9

Structure (SMILES)	hERG current change (%, negative = inhibition) at 1uM [%]
Cc1ccc(-c2cc(C(=O)N3CCCCCC3)no2)cc1	10
CCOCCCn1c(=N)c(S(=O)(=O)c2ccc(C)cc2)cc2c(=O)n3cc(C)ccc3nc21	16.1
COc1ccc(NC(=O)N2CCN(c3ccc([N+](=O)[O-])cc3)CC2)cc1OC	-63.2
COc1nc(N(C)S(=O)(=O)c2ccc(C)cc2)nc(C)c1Br	16.5
Cc1cc(=O)[nH]c(N/N=C/c2c[nH]c3ccccc23)n1	9.01
CC(=O)Nc1ccc(CN2CCC(Oc3ccc(C(=O)N4CCCC4)cc3)CC2)cc1	-6.27
O=C(N/C(=C/c1cccnc1)C(=O)N1CCCCCC1)c1ccccc1	6.71
Cc1ccc(S(=O)(=O)N2CCC(C(=O)OCC(=O)N(CC(C)C)C3CCS(=O)(=O)C3)CC2)cc1C (stereo not shown)	10.8
Cc1cc(OCc2cccc(S(=O)(=O)N3CCOCC3)c2)ccc1Cl	4.05
O=C1C2CCCCN2C(=O)N1CCCCN1CCN(c2ccc(F)cc2)CC1 (stereo not shown)	-7.05
CC1CCN(CCc2nc3cc(NC(=O)COc4ccccc4)ccc3n2C)CC1	-33.9
CN(C)CCN(Cc1ccco1)C(=O)c1oc2ccccc2c1NC(=O)COc1ccccc1	-79.3
CCN(CC)CCN(C(=O)C1=COCCO1)c1nc2c(OC)ccc(OC)c2s1.Cl	-84.9
O=C(NCCNc1ccccc1[N+](=O)[O-])c1cc(F)c(F)cc1Cl	-2.68
O=C(CN1C(=O)/C(=C/c2ccccc2)SC1=S)Nc1cccnc1	9.4
Cc1ccc(-c2nc(CS(=O)(=O)CC(=O)NCCN3CCCC3)c(C)o2)cc1	7.76
COc1cccc(-c2cc(CC3(O)CCN(CCCc4ccccc4)CC3)on2)c1	-39.3
Cc1c(NC(=O)c2cccc(-c3cc4ccccc4oc3=O)c2)cccc1-c1nc2ncccc2o1	12.7
O=C(NCCN1CCN(Cc2ccccc2)CC1)c1ccc(CS(=O)(=O)c2ccc(Br)cc2)o1	-50.5
COc1ccccc1C(=O)NNC(=O)c1ccccc1	9.59
Cc1cccc(OCC(=O)Nc2ccc3c(c2)nc(CCN2CCN(c4ccccn4)CC2)n3C)c1	-67
Cc1c(C(=O)N2CCOCC2)[nH]c2ccc(OCc3ccccc3)cc12	-1.19

Structure (SMILES)	hERG current change (%, negative = inhibition) at 1uM [%]
N#Cc1ccc(/C=C/C(=O)c2ccco2)cc1	5.85
CCOc1ccc(C(=O)C[n+]2ccc(C(=O)NCc3ccccc3)cc2)cc1.[Br-]	4.11
O=C(CCN1CCN(c2ccccc2)CC1)Nc1ccc(Cl)cc1	9.14
CCOC(=O)C1(Cc2ccccc2)CCN(Cc2cccn2-c2nccs2)CC1	-69.8
c1cncc(-c2nnc(SCc3cccc4ccccc34)o2)c1	0.0047
Cl.OC(c1ccccc1)(c1ccccc1)C1CN2CCC1CC2 (stereo not shown)	-1.7
O=C(CCn1c(=O)c2ccccc2n(Cc2cccnc2)c1=O)NCc1ccc2c(c1)OCO2	9.51
O=C(c1ccc(-c2cccc(C(F)(F)F)c2)o1)N1CCCCCCC1	5.25
CCn1c(CC(=O)Nc2ccccc2)nnc1SCC(=O)NC1CCCC1	5.86
CCCn1c(=O)c(C(=O)Nc2ccccc2C(=O)OCC)c(O)c2ccccc21	16.2
COc1ccc(NC(=O)C(c2ccccc2)N(C)C(=O)c2ccc(=O)[nH]c2)cc1 (stereo not shown)	16.6
Cc1ccc2occ(/C=C/C(=O)O)c(=O)c2c1	9.03
Cc1[nH]n(-c2ccccc2)c(=O)c1C=Nc1ccc(S(=O)(=O)Nc2nccs2)cc1	12.2
O=C(CN1CCN(C(=O)c2cncn2-c2ccc(F)cc2)CC1)Nc1ccccc1C(F)(F)F	-68.3
CC(C)Oc1ccc(/C(O)=C2/C(=O)C(=O)N(Cc3cccnc3)C2c2ccco2)cc1 (stereo not shown)	14.2
O=C(c1cccc(S(=O)(=O)N2CCOCC2)c1)N(Cc1ccc(F)cc1)Cc1ccco1	-55.2
CN1CCN(CCc2nc3cc(NC(=O)COc4ccccc4)ccc3n2C)CC1	-13.2
CSC(=NC#N)N1CCN(c2ccccc2)CC1	6.71
O=[N+]([O-])c1ccc(-n2nncc2-c2ccc(Cl)cc2)cc1	-60.4
CN(CC(=O)Nc1ccc(Cl)c(C(F)(F)F)c1)C(=O)c1cn2ccccc2n1	5.27
COCCOc1ccc(C(F)(F)F)cc1NC(=O)c1ccccc1	-2.95
CC1CCCCN1Cc1nc2c(c(=O)n(C)c(=O)n2C)n1Cc1c(F)cccc1Cl (stereo not shown)	11.4

Structure (SMILES)	hERG current change (%, negative = inhibition) at 1uM [%]
O=C(c1ccc(S(=O)(=O)c2cccc(Cl)c2)c([N+](=O)[O-])c1)N1CCN(Cc2ccccc2)CC1	15.8
CCOc1ccc(N2CC(C(=O)N3CCN(c4ccccn4)CC3)CC2=O)cc1 (stereo not shown)	-9.35
CCOc1ccc(CN2CCCC(CNC(=O)c3ccc(F)cc3)C2)cc1CO (stereo not shown)	-50.5
CC(=O)N1CCN(C(=O)c2ccc(OC3CCN(CCc4ccccc4)CC3)cc2)CC1	14.6
COc1ccc(-c2nc(=S)[nH][nH]2)cc1OC	10.4
CN1CCN(CCN2CCn3c2nc2ccccc23)CC1.Cl	5.64
CNC(C)Cc1ccccc1Sc1ccc(O)cc1.Cl (stereo not shown)	-21.1
O=C(CSc1ccc2nnc(-c3ccccn3)n2n1)Nc1cccc(F)c1	-7.83
O=C(NC1CCCN(Cc2ccc(Cl)cc2)C1)c1cccc(F)c1 (stereo not shown)	-18.6
O=C(O)CCC(=O)Nc1cccc(-c2csc(-c3ccccc3)n2)c1	4.25
COc1ccc(C(=O)CCC(=O)N2CCN(c3ccc([N+](=O)[O-])cc3)CC2)cc1	-28.4
COc1ccc(NC(=O)CSc2nc3ccccc3c(=O)n2CCCN2CCOCC2)c(OC)c1	1.25
O=C(O)CCn1c2c(c3ccccc31)CCCC2	19.5
O=C(O)CCn1cc(/C=C/C(=O)c2ccc(Cl)cc2)c(-c2cccc(Br)c2)n1	14.7
CCOc1ccc(NC(=O)CN2CCN(CC(=O)Nc3ccc(Cl)c(C(F)(F)F)c3)CC2)cc1	-6.47
COc1ccc(Nc2nc(N3CCN(C)CC3)nc3ccccc23)c(OC)c1	-76.6
CC(C)Cn1c(CN2CCN(C)C(CCO)C2)nc2ccccc21 (stereo not shown)	12.7
Cl.O=C(OC1CCN(CCCl)CC1)C(c1ccccc1)c1ccccc1	15.9
OCCC1CN(Cc2cc3c(cc2Cl)OCO3)CCN1Cc1ccccc1 (stereo not shown)	-1.48
